High-throughput results deposited in PubChem BioAssay by National Center for Advancing Translational Sciences (NCATS).
CHX counter: affects cycloheximide protein synthesis inhibition readout, counter-screen. cell reporter, cycloheximide protein synthesis inhibition counterscreen. max response, %. 300,000 tested, 12% active. AID 2314; in the data active = max response mostly above about 13%, no sharp cut-off; inactive = mostly below about 14%; also: read at 38.3 µM for the half of the compounds with a filed dose; 0% is about no effect
Pf growth 96h: inhibits malaria parasite growth, 96 h | Potency, µM (series often up to 28.7 µM), for inactives: at the highest dose activity change, negative = inhibition, actives largely listed as inhibitors | P. falciparum luciferase reporter growth, 96 h | 320,000 tested, 6.9% active | AID 504834; also: potency is read from the fitted curve at half-maximal effect; % is scaled to controls: 0 for no effect and ±100 for the full control effect
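Plates of compound plus infected erythrocytes (2% hematocrit, 0.05% parasitemia final) incubate 96 hours, 37 C, 5% CO2. Detection reagent added; reduced luminescence from the parasites' luciferase reporter flags inhibition.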
Pf growth 48h: inhibits P. falciparum growth in the first generation, 48 h. P. falciparum luciferase growth in erythrocytes, 48 h. Potency, µM (highest dose often 28.7 µM), inactives show at the top dose activity change, negative = inhibition, hits mostly inhibitors. 310,000 tested, 5.9% active. AID 504832; also: potency is read from the fitted curve at half-maximal effect; % is scaled to controls: 0 for no effect and ±100 for the full control effect
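Compounds are pin-transferred into medium, infected erythrocytes (2% hematocrit, 0.1% parasitemia final) are added, and plates sit one parasite generation at 37 C in 5% CO2. Detection reagent is then added and luminescence measured.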
Shiga inhibitor: inhibitors of Shiga toxin in Vero cells | inhibition, % at 38.7 µM | Vero cells, Shiga toxin protein synthesis inhibition reporter | 290,000 tested, 9.2% active | AID 2315; in the data active = inhibition mostly above about 28%, no sharp cut-off; inactive = mostly below about 43%; also: 0% is about no effect
NS1 function inh: inhibitors of influenza NS1 protein function; Potency, µM (highest dose often 46.1 µM), without a hit: at the highest dose activity, positive = more growth; 270,000 tested, 0.4% active; calls by dose curve; also: potency is read from the fitted curve at half-maximal effect; actives are rising curves; nearly all actives have a fitted effect of over 50% in size
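OD600 was taken as the measure of yeast growth restored by compound in an NS1-expressing S. cerevisiae strain. Cells had been washed out of glucose medium and diluted 1:100 into galactose -URA medium, pH 6.0.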
Active calls of the source: *; ? = inconclusive; . = not tested or not shown. The list is not random: actives were taken first. Their share in the collection is about 21%. Unless noted, calls follow the shape of the dose curve; as a rule, active = well fitted inhibition curve with a large enough effect; inconclusive = small, poorly fitted or top-dose-only effect, or another doubt; inactive = no such curve, though single readings can be large or run the other way.

SMILES	CHX counter	Pf growth 96h	Pf growth 48h	Shiga inhibitor	NS1 function inh
CCN1C(=O)[C@H]2[C@@H](c3ccc(C)cc3)N3C(=O)N(c4ccc(OC)cc4)C(=O)[C@@]3(C)[C@H]2C1=O	-1.3	?	?	-3.5	6.5%
N#Cc1c(N2CCCCC2)nc(N)c2c(N)nc3c(c12)CC(c1ccccc1)O3 (centres undefined)	-1.2	4.15µM*	5.86µM*	14.9	?
CN(C)c1ccc(NC(=O)c2ccc([N+](=O)[O-])cc2Cl)cc1	46.2*	176.5%	159.6%	75.3*	19.3%
O=C(CCCN1CCC(O)(c2ccc(Cl)cc2)CC1)c1ccc(F)cc1	-2.0	6.57µM*	7.38µM*	7.0	-29.0%
CC1CCCCN1C(=O)CSc1nc2ncccc2[nH]1 (centres undefined)	9.0	-20.2%	14.8%	28.4	7.3%
CC(=O)c1ccc(OCC(=O)N2CCN(S(=O)(=O)c3ccc(C)cc3C)CC2)cc1	-3.4	9.28µM*	?	-11.1	-2.8%
COCCN(C(=O)COC(=O)c1ccccc1Cc1ccccc1)c1c(N)n(Cc2ccccc2)c(=O)[nH]c1=O	.	?	25.7%	.	.
O=C1CSC(c2cccnc2)N1CCc1ccccn1 (centres undefined)	5.7	-8.3%	44.6%	13.8	2.4%
O=C(CN1CCN(c2ccccc2O)CC1)Nc1cc(S(=O)(=O)N2CCCC2)ccc1Cl	.	3.29µM*	4.15µM*	.	.
O=C(Nc1ccccc1O)c1ccc(Cl)cc1	42.0*	?	5.86µM*	95.4*	-70.2%
O=c1c(C(c2ccccc2)c2c(O)nc3n(c2=O)CCCS3)c(O)nc2n1CCCS2	5.6	-13.4%	10.8%	-13.3	.
Cc1[nH]c2ccccc2c1C(=O)Cn1c(=O)oc2ccccc21	-4.1	.	-6.1%	-3.2	-2.1%
NC(=O)[C@H]1CC2(CC(c3cccc(NC(=O)COc4ccc(Cl)cc4)c3)=NO2)CN1C(=O)Cc1ccc([N+](=O)[O-])cc1 (some centres undefined)	-0.7	11.7µM*	8.28µM*	-4.0	-37.2%
COc1ccc(-c2c([C@H]3[C@H]4C=CC[C@@H](C)[C@@H]4C(=O)N3Cc3ccccc3)ccc3ccccc23)cc1	0.3	9.28µM*	7.38µM*	-3.4	-3.7%
COc1cc(C2CC(c3ccccc3)=NN2c2ccccc2)ccc1OCC(=O)O (centres undefined)	-5.5	?	2.1%	-0.5	11.4%
Cc1nc2c(=O)n(-c3ccc(F)c(Cl)c3)nc(C)c2s1	-2.3	-3.2%	?	-5.5	-2.2%
Cc1ccc(C(C)C)c(OCC(=O)Nc2ccc3c(c2)nc(CCN2CCCCC2)n3C)c1	-13.2	-18.5%	?	-21.0	-6.8%
CCOc1ccc(C(C)NC(=S)NCc2ccc(Cl)cc2)cc1 (centres undefined)	2.3	5.22µM*	?	1.3	3.5%
C=CCn1c(-c2cc3c(s2)CCC(CC)C3)n[nH]c1=S (centres undefined)	23.7*	40.4%	18.0%	36.1	.
CC(=O)Nc1ccc(S(=O)(=O)N2CCN=C2SCc2ccc(F)cc2)cc1	-1.2	14.7µM*	?	-13.4	7.8%
Cc1cc(CNC(=O)COc2ccccc2)c2ccccc2n1	17.2*	38.0%	8.5%	80.4	.
CCCCOC(=O)N1CCOCCOCCOCC1	-1.3	11.1%	31.8%	-9.6	3.0%
N#Cc1cc(C(=O)Cc2ccccc2)c[nH]1	5.8	14.7%	16.8%	6.2	2.1%
CSc1ccc(-c2sc(Nc3cccc4ccccc34)n[n+]2-c2ccccc2)cc1	21.6*	?	?	17.0*	5.0%
O=C(NC(=S)Nc1cccc(CO)c1)c1ccc(-c2ccccc2)cc1	25.0*	90.5%	64.3%	64.0*	22.0%
SMILES	CHX counter	Pf growth 96h	Pf growth 48h	Shiga inhibitor	NS1 function inh
CCc1ccc(C(=O)NC(=S)Nc2ccc3c(c2)OCCO3)cc1	41.3*	8.28µM*	182.5%	71.8*	16.6%
Cc1cc2oc(C(=O)Nc3nonc3C)c(C)c2cc1C	56.7*	?	124.0%	165.1*	2.6%
N#CC(C#N)=C(Nc1ccc(F)cc1)SCc1cccc(F)c1	-2.8	?	?	2.4	-34.6%
O=C(OCc1ccc([N+](=O)[O-])cc1)c1cc(S(=O)(=O)N2CCCCC2)ccc1N1CCOCC1	.	10.4µM*	?	.	.
COc1ccc(OC)c(CC(=O)Nc2ccc3c(c2)CCC3)c1	4.6	-5.5%	32.7%	21.2	-21.4%
COC(=O)c1cc(C(=O)OCC(=O)NNC(=O)c2cccs2)cc([N+](=O)[O-])c1	.	27.2%	?	.	.
CN(CC(=O)Nc1cccc(F)c1)C(=O)CNC(=O)Cc1cccc2ccccc12	.	3.0%	-5.7%	.	.
CCCCn1c2ccccc2c2nnc(SCC(=O)NC3=NN=C(c4ccccc4)CS3)nc21	4.8	?	2.94µM*	-13.8	4.2%
CCn1cc(Br)c(C(=O)NN)n1	58.5*	27.5%	58.0%	71.1	-3.4%
Cc1ccc(OCC(=O)Nc2nc(C)c(Cl)cc2Cl)c([N+](=O)[O-])n1	.	-27.4%	-20.9%	.	.
CCn1c(=O)c(CCC(=O)NCC2CCCO2)c(C)c2c(C)nn(-c3ccc(C)cc3)c21 (centres undefined)	-1.0	-16.3%	5.22µM*	-4.0	-7.6%
